Hits are enriched below; roughly 2.9% of the tested compounds scored in any of these assays.
Nrf2 block – Nrf2 pathway inhibition | A549 ARE-Fluc reporter, luciferase luminescence, 18-24 h | Potency, µM (series often up to 46 µM), inactives show top-dose activity change, negative = inhibition, actives largely listed as inhibitors | hit rate 2.1% among 360,000 | AID 504444; further: on the % scale 0 is the no-effect control and ±100 the full control effect; nearly all actives have a fitted effect of over 60% in size
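Concentration-response testing used A549 ARE_Fluc cells at 5000 cells/well. Following an 18-24 h compound incubation, viability was read by fluorescence (Ex 405/Em 525) and luciferase output by luminescence.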
ATXN2 expr inh – inhibitors of ATXN2 expression; Potency, µM (doses to about 57 µM), without a hit: at the highest dose activity change, negative = inhibition, most hits filed as inhibitors; HEK-293 ATXN2-luciferase reporter, luminescence, 24 h; hit rate 0.72% among 360,000; further: on the % scale 0 is the no-effect control and ±100 the full control effect; nearly all actives have a fitted effect of over 55% in size
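qHTS (up to 57 uM final) was run with 24 h compound exposure of reporter cells at 37 °C. Each well was multiplexed: SteadyGlo luminescence measured ATXN2-luciferase expression after a fluorogenic Gly-Phe-AFC viability readout (25 uM final).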
A549 tox – counter-screen for Nrf2 inhibitors: cytotoxicity in A549 cells; A549 ARE-Fluc cells, CellTiter-Fluor viability, 18-24 h; Potency, µM (doses to about 46 µM), inactives show at the top dose activity change, negative = cytotoxicity, usual class: inhibitors; hit rate 0.16% among 390,000; AID 504648; further: on the % scale 0 is the no-effect control and ±100 the full control effect
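Cytotoxicity counterscreen: CellTiter-Fluor fluorescence was measured in A549 ARE_Fluc cells after 18-24 h of compound exposure in a concentration series. The subsequent BugLite luminescent read reports ARE-luciferase activity.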
Nrf2 ARE act – activates Nrf2 signaling; AREc32 ARE-luciferase reporter (MCF7-derived line), luminescence, 24 h; Potency, µM (titrated, usually from 46.1 µM), for the others: at the highest dose activation, actives largely listed as activators; hit rate 0.31% among 410,000; AID 624171; further: % of control where 0% means no effect; nearly all actives have a fitted effect of over 65% in size
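Nrf2 activation is followed as ARE-luciferase induction in the AREc32 line after one day of compound treatment; luminescence is read with Steady-Glo.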
ATXN viability – viability counter-screen for ATXN expression inhibitors | S2 cells (HEK-293 line with an ATXN2-luciferase reporter) viability, CellTiter-Fluor protease fluorescence, 24 h | hit rate 0.49% among 400,000 | Potency, µM (top dose mostly 56.7 µM), usual class: cytotoxic; further: nearly all actives have a fitted effect of over 40% in size
* hit, by the source's call; i = inactive; u = inconclusive; x = no result shown; ! = not confirmed by another sample; [ ] = dose if it differs, or a comment. The call rests on the fitted dose curve; in most records, active means well fitted curve in the direction sought with a large enough effect; inconclusive means small, poorly fitted or top-dose-only effect, or another doubt; inactive means no such curve, though single readings can be large; an effect the other way counts as inactive or inconclusive. Potency means the concentration at half of the fitted maximal effect.

SMILES | Nrf2 block | ATXN2 expr inh | A549 tox | Nrf2 ARE act | ATXN viability
CC/C(C)=N/Nc1nc2c(c(=O)[nH]c(=O)n2C)n1Cc1ccccc1 | u | 7% | 7% | 2% | i
C[C@H](NC(=O)c1[nH]cnc1C(=O)Nc1ccc(Cl)cc1)c1ccccc1 | 18µM* | u | -10% | 0% | u
O=C(c1ccc(S(=O)(=O)Nc2ccccc2)cc1)N1CCCC(C(F)(F)F)C1 (stereo not drawn) | 26µM* | -14% | u | 0% | i
CCC1=Nc2cc(C(=O)NC3CCC(C)CC3)ccc2Sc2ccc(C)cc21 (stereo not drawn) | u | 9% | -4% | 0% | u
C=C1C(=O)OC2C1CCC(C)C1C=CC(=O)C12C (stereo not drawn) | u | u | -8% | u | u
COCOCCn1cc(CN2CCS(=O)(=O)N(Cc3ccc(-c4ccc(C)cc4)cc3)C(C)C2=O)nn1 (stereo not drawn) | x | -22% | x | 2% | u
O=C(c1ccc2c(c1)OCO2)N(Cc1ccco1)C1(C(=O)NC2CCCCC2)CCCCC1 | 18µM* | -32% | u | 3% | u
O=c1c(Br)c(N2CCCC2)cnn1-c1ccccc1 | u | 9% | -7% | 0% | i
CC1(C)OCC(COC(=O)Nc2cccnc2)([N+](=O)[O-])CO1 | 3% | -22% | 2% | -1% | i
COc1ccc(C(OC(=O)c2ccco2)C(=O)NCc2ccc(C)cc2)cc1 (stereo not drawn) | 26% | -13% | 0% | 0% | i
O=C(CCS(=O)(=O)c1nc(-c2cccs2)cc(C(F)(F)F)n1)Nc1ccc(OC(F)(F)F)cc1 | 6%[9.27 µM] | -18% | -1% | u | 16µM*
Fc1ccc(-n2ncc3c(Nc4ccc5c(c4)OCCO5)ncnc32)cc1 | x | 8% | 0% | 4% | i
c1ccc(CN2CCN(c3nc(NCc4ccco4)c4ccccc4n3)CC2)cc1 | 23µM* | u | u | 8% | i
Cc1cc(C)nc(Nc2n[nH]c(-c3ccccc3C)n2)n1 | u | 26% | 0% | 8% | i
CC12CCC=CC1C(c1ccc3ccccc3c1Br)N(Cc1ccccc1)C2=O (stereo not drawn) | u | x | -5% | x | x
Clc1cccc(Cc2c(-c3ccccc3)nc3c4ccccc4ccn23)c1 | x | 45% | x | 5µM* | u
COc1cccc(CNCCc2c[nH]c3ccccc23)c1OCc1ccc(F)cc1 | -19% | 20µM* | -4% | 4% | u
CN(C)S(=O)(=O)c1ccc(NC(=O)Cc2ccc(S(=O)(=O)N3CCOCC3)s2)cc1 | -25% | -13% | 6% | 0% | i
COc1ccc(-c2nnc(SCC(=O)N(C)Cc3ccccc3)o2)cc1OC | 23µM* | 3% | -13% | 0% | i
O=C1NN(c2cccc(Br)c2)C(=O)/C1=C/c1ccc(-c2cc([N+](=O)[O-])ccc2O)o1 | 3% | x | -7% | 0% | i
CC1=C(C(N)=O)C(c2cccs2)NC(=S)N1 (stereo not drawn) | 0% | 14% | -2% | 0% | i
CCOc1cc(CN2CCN(C(=O)c3ccco3)CC2)ccc1OC | 1% | 2% | 1% | 0% | i
COc1cccc(-c2ccnc3c(-c4ccccc4)c(C)nn23)c1 | u | 8% | -4% | 5% | u
Cc1c(C)n(Cc2ccccc2)c2ncnc(NN)c12 | 26µM* | -6% | -17% | 0% | i
CC1Cc2cc(-c3csc(NC(=O)Cc4ccccc4)n3)ccc2N1S(C)(=O)=O (stereo not drawn) | 15µM* | u | -24% | 5% | u
SMILES | Nrf2 block | ATXN2 expr inh | A549 tox | Nrf2 ARE act | ATXN viability
CCn1c(SCC(=O)N2CCCCC2C)nnc1-c1ccc(S(=O)(=O)N2CCN(C)CC2)cc1 (stereo not drawn) | -1% | -6% | 18% | 0% | i
O=C(Nc1ccc(Cl)cc1)c1sccc1-n1cccc1 | u | 7% | 11% | 11µM* | i
O=C1C(=Cc2cccc(F)c2)Cc2ccccc21 | x | 4% | x | 10µM* | i
COc1ccc(CCNC(=O)[C@H](C)N2C(=O)N3CCc4c([nH]c5ccccc45)[C@@]3(C)C2=O)cc1 | 15µM* | -19% | -12% | -1% | i
COc1cccc(N2CCN(c3ncnc4c3[nH]c3ccc(F)cc34)CC2C)c1 (stereo not drawn) | 6.5µM* | 3.5µM* | 18µM* | -4% | 10µM*
O=C(NCc1ccc(F)cc1)C1CCCN1C(=O)Nc1ccc(Cl)cc1 (stereo not drawn) | 1% | x | 2% | -1% | i
Cc1cc(N2CCN(c3ccccc3)CC2)nc(N)n1 | -29% | -4% | -5% | 0% | i
COC(=O)c1scc(-c2ccc(C)cc2)c1S(=O)(=O)Nc1ccc(N(C)C)cc1 | 7% | 2% | 0% | 9% | i
Oc1c(Br)cc(Br)cc1/C=N/Nc1ccc(Cl)nn1 | 9% | 2.8µM* | 1% | 3% | u
O=C(NC1CCCCC1)N1CCCC(CNS(=O)(=O)Cc2ccccc2)C1 (stereo not drawn) | -24% | -8% | -2% | 0% | i
CCc1ccc(NC(=O)[C@H](C)NC(=O)C2CCN(C(=O)[C@@H](N)Cc3ccccc3)CC2)cc1 | u | 1% | -16% | 3% | u
Cc1ccc(S(=O)(=O)N2CCOCC2)cc1NC(=O)CNCc1ccc(Cl)cc1Cl | 13µM* | x | 0% | 0% | i
CC(C)(C)c1ccc(-c2nnc(SCCC#N)n2C2CCCC2)cc1 | 21µM* | -29% | u | 2% | i
CCCCCc1ccc(OCCCC[n+]2ccccc2)c(CCCCC)c1 | 18µM* | 14µM* | u | -2% | u
CCN(CC)c1ccc(NC(=O)c2cccc(C)c2OC)c(C)c1 | x | 74% | -2% | 0% | i
O=C(Nc1cccc(S(=O)(=O)NC2=NCCC2)c1)c1ccccc1 | -20% | -18% | 0% | -1% | i
O=C(Cn1cc(COc2cccc([N+](=O)[O-])c2)nn1)c1ccc(O)cc1 | 5% | -25% | 1% | 0% | i
CCN(CC)c1ccc(/C=N/NC(=O)c2cccc(S(=O)(=O)N3CCOCC3)c2)c(O)c1 | u | 1.9µM* | u | 8% | x
CCc1ccc(-c2csc(NC(=O)C3=NN(c4ccccc4)C(=O)CC3)n2)cc1 | 18µM* | x | -3% | 4% | i
COc1ccc(-n2nc3c(N4CCCC(C(=O)NCc5ccccc5C)C4)nnc(C)c3c2C)cc1 (stereo not drawn) | 21µM* | x | 18µM* | -3% | x
COC(=O)c1cc(C(=O)Nc2ccc(S(N)(=O)=O)cc2)cc([N+](=O)[O-])c1 | -2% | 9% | -2% | 0% | i
COc1cccc(OC)c1C(=O)NCCN1CCN(C(=O)c2c(OC)cccc2OC)CC1 | 1% | -3% | -7% | 0% | i
COc1cc(-n2c(N)c(C(=O)NCc3ccco3)c3nc4ccccc4nc32)cc(OC)c1OC | 15% | x | 4% | 10% | i
COCOCCn1cc(CN2CCS(=O)(=O)N(Cc3ccc(-c4ccc(Cl)c(Cl)c4)cc3)C(C)C2=O)nn1 (stereo not drawn) | x | 28µM* | x | -2% | x
CC(C)(C)c1ccc(NC(=O)CSc2nnc3scc(-c4ccccc4)n23)cc1 | 16µM* | u | -1% | 1% | u
CN(C)S(=O)(=O)c1cccc(NC(=O)c2cccc(NS(=O)(=O)c3ccccc3)c2)c1 | 15µM* | -21% | u | -1% | i

High-throughput results: PubChem BioAssay, National Center for Advancing Translational Sciences (NCATS)
